From publication PMC11006913
Where a chain is given by its changes, count along the chain named.

What was measured:
Experiment in all cases: PBM; 200 nM protein, PBS
Details in all cases: dsDNA, one strand shown
SHOX [1] = molecular target: SHOX (Homo sapiens, UniProt O15266 103-189)
CRX [2] = molecular target: CRX (Homo sapiens, UniProt O43186 26-111)
CRX [3] = molecular target: CRX (Homo sapiens, UniProt O43186 26-111, E42D)
HOXD13 [4] = molecular target: HOXD13 (Homo sapiens, UniProt P35453 263-343, T313R)
HOXD13 (Homo sapiens, UniProt P35453 263-343, T313R), sequence (P35453 263-343 T313R): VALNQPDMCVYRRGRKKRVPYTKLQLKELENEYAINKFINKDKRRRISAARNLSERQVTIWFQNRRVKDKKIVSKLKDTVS

SHOX [5] = molecular target: SHOX (Homo sapiens, UniProt O15266 103-189, R173C)
SHOX (Homo sapiens, UniProt O15266 103-189, R173C), sequence (O15266 103-189 R173C): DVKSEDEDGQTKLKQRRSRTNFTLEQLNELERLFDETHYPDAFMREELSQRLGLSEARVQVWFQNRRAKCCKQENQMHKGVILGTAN

HOXD13 [6] = molecular target: HOXD13 (Homo sapiens, UniProt P35453 263-343)
HOXD13 (Homo sapiens, UniProt P35453 263-343), sequence (P35453 263-343): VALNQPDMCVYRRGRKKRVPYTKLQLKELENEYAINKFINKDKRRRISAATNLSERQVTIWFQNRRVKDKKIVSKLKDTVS

HOXD13 [7] = molecular target: HOXD13 (Homo sapiens, UniProt P35453 263-343, T313A)
HOXD13 (Homo sapiens, UniProt P35453 263-343, T313A), sequence (P35453 263-343 T313A): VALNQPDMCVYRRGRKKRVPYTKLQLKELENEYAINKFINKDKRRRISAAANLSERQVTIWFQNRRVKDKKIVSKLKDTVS

CRX [8] = molecular target: CRX (Homo sapiens, UniProt O43186 26-111, R41L)
CRX (Homo sapiens, UniProt O43186 26-111, R41L), sequence (O43186 26-111 R41L): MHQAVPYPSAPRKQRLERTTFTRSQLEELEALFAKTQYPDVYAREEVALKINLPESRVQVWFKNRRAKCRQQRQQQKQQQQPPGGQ

VENTX [9] = molecular target: T1, VENTX (Homo sapiens, UniProt O95231 78-163, R121Q)
T1 sequence: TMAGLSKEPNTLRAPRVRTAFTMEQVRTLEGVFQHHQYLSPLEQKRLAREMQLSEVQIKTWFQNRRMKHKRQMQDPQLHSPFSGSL

HOXC9 [10] = molecular target: HOXC9 (Homo sapiens, UniProt P31274 178-260, K195R)
HOXC9 (Homo sapiens, UniProt P31274 178-260, K195R), sequence (P31274 178-260 K195R): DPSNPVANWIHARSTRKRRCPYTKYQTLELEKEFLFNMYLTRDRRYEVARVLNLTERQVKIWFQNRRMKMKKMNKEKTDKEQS

VENTX [11] = molecular target: T2, VENTX (Homo sapiens, UniProt O95231 78-163)
T2 sequence: T1 sequence with Q44R

VENTX [12] = molecular target: T3, VENTX (Homo sapiens, UniProt O95231 78-163, Y115F)
T3 sequence: T1 sequence with Y38F, Q44R

HOXC9 [13] = molecular target: HOXC9 (Homo sapiens, UniProt P31274 178-260)
HOXC9 (Homo sapiens, UniProt P31274 178-260), sequence (P31274 178-260): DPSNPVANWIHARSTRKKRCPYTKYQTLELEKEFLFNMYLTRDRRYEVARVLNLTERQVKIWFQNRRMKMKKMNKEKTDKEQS

HOXC9 [14] = molecular target: HOXC9 (Homo sapiens, UniProt P31274 178-260, R193K)
HOXC9 (Homo sapiens, UniProt P31274 178-260, R193K), sequence (P31274 178-260 R193K): as the sequence (P31274 178-260) above, with R16K counted along it

HOXC9 [15] = molecular target: HOXC9 (Homo sapiens, UniProt P31274 178-260, R222W)
HOXC9 (Homo sapiens, UniProt P31274 178-260, R222W), sequence (P31274 178-260 R222W): as the sequence (P31274 178-260) above, with R45W counted along it

SIX6 [16] = molecular target: T4, SIX6 (Homo sapiens, UniProt O95475 114-200, L167I)
T4 sequence: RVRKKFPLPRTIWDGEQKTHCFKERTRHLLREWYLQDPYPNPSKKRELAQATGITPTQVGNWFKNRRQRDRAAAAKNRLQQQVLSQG

SIX6 [17] = molecular target: T5, SIX6 (Homo sapiens, UniProt O95475 114-200, L143V)
T5 sequence: T4 sequence with L30V, I54L

HOXA7 [18] = molecular target: HOXA7 (Homo sapiens, UniProt P31268 116-202)
HOXA7 (Homo sapiens, UniProt P31268 116-202), sequence (P31268 116-202): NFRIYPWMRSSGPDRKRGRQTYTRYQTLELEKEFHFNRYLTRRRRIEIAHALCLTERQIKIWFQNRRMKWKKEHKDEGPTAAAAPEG

SIX6 [19] = molecular target: T6, SIX6 (Homo sapiens, UniProt O95475 114-200, H141N)
T6 sequence: T4 sequence with H28N, I54L

SIX6 [20] = molecular target: T7, SIX6 (Homo sapiens, UniProt O95475 114-200, T165P)
T7 sequence: T4 sequence with T52P, I54L

SIX6 [21] = molecular target: T8, SIX6 (Homo sapiens, UniProt O95475 114-200, L167M)
T8 sequence: T4 sequence with I54M

SIX6 [22] = molecular target: T9, SIX6 (Homo sapiens, UniProt O95475 114-200, L143M)
T9 sequence: T4 sequence with L30M, I54L

SIX6 [23] = molecular target: T10, SIX6 (Homo sapiens, UniProt O95475 114-200, L143I)
T10 sequence: T4 sequence with L30I, I54L

SIX6 [24] = molecular target: T11, SIX6 (Homo sapiens, UniProt O95475 114-200, T165G)
T11 sequence: T4 sequence with T52G, I54L

SIX6 [25] = molecular target: T12, SIX6 (Homo sapiens, UniProt O95475 114-200, T139Q)
T12 sequence: T4 sequence with T26Q, I54L

ALX3 [26] = molecular target: ALX3 (Homo sapiens, UniProt O95076 139-225, N203Q)
ALX3 (Homo sapiens, UniProt O95076 139-225, N203Q), sequence (O95076 139-225 N203Q): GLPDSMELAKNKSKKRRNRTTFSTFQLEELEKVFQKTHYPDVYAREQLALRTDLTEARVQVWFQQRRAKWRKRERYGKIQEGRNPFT

SIX6 [27] = molecular target: T13, SIX6 (Homo sapiens, UniProt O95475 114-200, T165A)
T13 sequence: T4 sequence with T52A, I54L

SIX6 [28] = molecular target: T14, SIX6 (Homo sapiens, UniProt O95475 114-200, L167V)
T14 sequence: T4 sequence with I54V

ALX3 [29] = molecular target: ALX3 (Homo sapiens, UniProt O95076 139-225)
ALX3 (Homo sapiens, UniProt O95076 139-225), sequence (O95076 139-225): as the sequence (O95076 139-225 N203Q) above, with Q65N counted along it

SIX6 [30] = molecular target: T15, SIX6 (Homo sapiens, UniProt O95475 114-200)
T15 sequence: T4 sequence with I54L

ALX3 [31] = molecular target: ALX3 (Homo sapiens, UniProt O95076 139-225, L168Q)
ALX3 (Homo sapiens, UniProt O95076 139-225, L168Q), sequence (O95076 139-225 L168Q): as the sequence (O95076 139-225 N203Q) above, with L30Q, Q65N counted along it

SIX6 [32] = molecular target: T16, SIX6 (Homo sapiens, UniProt O95475 114-200, T165I)
T16 sequence: T4 sequence with T52I, I54L

ALX3 [33] = molecular target: ALX3 (Homo sapiens, UniProt O95076 139-225, L168V)
ALX3 (Homo sapiens, UniProt O95076 139-225, L168V), sequence (O95076 139-225 L168V): as the sequence (O95076 139-225 N203Q) above, with L30V, Q65N counted along it

HOXA7 [34] = molecular target: HOXA7 (Homo sapiens, UniProt P31268 116-202, W177C)
HOXA7 (Homo sapiens, UniProt P31268 116-202, W177C), sequence (P31268 116-202 W177C): as the sequence (P31268 116-202) above, with W62C counted along it

ALX3 [35] = molecular target: ALX3 (Homo sapiens, UniProt O95076 139-225, N203S)
ALX3 (Homo sapiens, UniProt O95076 139-225, N203S), sequence (O95076 139-225 N203S): as the sequence (O95076 139-225 N203Q) above, with Q65S counted along it

PITX2 = PITX2 (Homo sapiens, UniProt Q99697 72-157)
HOXB6 [36] = molecular target: HOXB6 (Homo sapiens, UniProt P17509 132-218, K202E)
HOXB6 (Homo sapiens, UniProt P17509 132-218, K202E), sequence (P17509 132-218 K202E): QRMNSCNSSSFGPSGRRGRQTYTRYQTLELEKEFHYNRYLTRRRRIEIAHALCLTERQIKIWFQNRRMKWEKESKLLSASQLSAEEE

HOXB6 [37] = molecular target: HOXB6 (Homo sapiens, UniProt P17509 132-218)
HOXB6 (Homo sapiens, UniProt P17509 132-218), sequence (P17509 132-218): as the sequence (P17509 132-218 K202E) above, with E71K counted along it

SHOX (Homo sapiens, UniProt O15266 103-189), sequence (O15266 103-189): as the sequence (O15266 103-189 R173C) above, with C71R counted along it
CRX (Homo sapiens, UniProt O43186 26-111), sequence (O43186 26-111): as the sequence (O43186 26-111 R41L) above, with L16R counted along it
CRX (Homo sapiens, UniProt O43186 26-111, E42D), sequence (O43186 26-111 E42D): as the sequence (O43186 26-111 R41L) above, with L16R, E17D counted along it

Sequence: AGATATTG
- binding signal (SHOX [1]): 8.52 upbm affinity estimate (log intensity, higher = more binding, comparable within an allelic series)

Sequence: GGCGGGCA
- binding signal (SHOX [1]): 7.13 upbm affinity estimate (log intensity, higher = more binding, comparable within an allelic series)
- binding signal (CRX [2]): 8.31 upbm affinity estimate (log intensity, higher = more binding, comparable within an allelic series)
- binding signal (CRX [3]): 8.21 upbm affinity estimate (log intensity, higher = more binding, comparable within an allelic series)
- binding signal (HOXD13 [4]): 9.46 upbm affinity estimate (log intensity, higher = more binding, comparable within an allelic series)
- binding signal (SHOX [5]): 7.15 upbm affinity estimate (log intensity, higher = more binding, comparable within an allelic series)
- binding signal (HOXD13 [6]): 9.45 upbm affinity estimate (log intensity, higher = more binding, comparable within an allelic series)
- binding signal (HOXD13 [7]): 9.59 upbm affinity estimate (log intensity, higher = more binding, comparable within an allelic series)
- binding signal (CRX [8]): 8.39 upbm affinity estimate (log intensity, higher = more binding, comparable within an allelic series)

Sequence: CGTGAGAG
- binding signal (SHOX [1]): 7.22 upbm affinity estimate (log intensity, higher = more binding, comparable within an allelic series)
- binding signal (VENTX [9]): 8.23 upbm affinity estimate (log intensity, higher = more binding, comparable within an allelic series)
- binding signal (HOXC9 [10]): 9.74 upbm affinity estimate (log intensity, higher = more binding, comparable within an allelic series)
- binding signal (VENTX [11]): 8.19 upbm affinity estimate (log intensity, higher = more binding, comparable within an allelic series)
- binding signal (VENTX [12]): 8.23 upbm affinity estimate (log intensity, higher = more binding, comparable within an allelic series)
- binding signal (HOXC9 [13]): 9.82 upbm affinity estimate (log intensity, higher = more binding, comparable within an allelic series)
- binding signal (SHOX [5]): 7.25 upbm affinity estimate (log intensity, higher = more binding, comparable within an allelic series)
- binding signal (HOXC9 [14]): 9.77 upbm affinity estimate (log intensity, higher = more binding, comparable within an allelic series)
- binding signal (HOXC9 [15]): 9.81 upbm affinity estimate (log intensity, higher = more binding, comparable within an allelic series)

Sequence: AAACTAAG
- binding signal (SHOX [1]): 8.12 upbm affinity estimate (log intensity, higher = more binding, comparable within an allelic series)

Sequence: CCTCTCCG
- binding signal (SHOX [1]): 6.97 upbm affinity estimate (log intensity, higher = more binding, comparable within an allelic series)
- binding signal (SIX6 [16]): 8.93 upbm affinity estimate (log intensity, higher = more binding, comparable within an allelic series)
- binding signal (SIX6 [17]): 8.82 upbm affinity estimate (log intensity, higher = more binding, comparable within an allelic series)
- binding signal (HOXA7 [18]): 8.27 upbm affinity estimate (log intensity, higher = more binding, comparable within an allelic series)
- binding signal (SIX6 [19]): 8.83 upbm affinity estimate (log intensity, higher = more binding, comparable within an allelic series)
- binding signal (SIX6 [20]): 8.87 upbm affinity estimate (log intensity, higher = more binding, comparable within an allelic series)
- binding signal (SIX6 [21]): 8.89 upbm affinity estimate (log intensity, higher = more binding, comparable within an allelic series)
- binding signal (SIX6 [22]): 8.93 upbm affinity estimate (log intensity, higher = more binding, comparable within an allelic series)
- binding signal (SIX6 [23]): 8.91 upbm affinity estimate (log intensity, higher = more binding, comparable within an allelic series)
- binding signal (SIX6 [24]): 8.85 upbm affinity estimate (log intensity, higher = more binding, comparable within an allelic series)
- binding signal (SIX6 [25]): 8.89 upbm affinity estimate (log intensity, higher = more binding, comparable within an allelic series)
- binding signal (ALX3 [26]): 7.63 upbm affinity estimate (log intensity, higher = more binding, comparable within an allelic series)
- binding signal (HOXD13 [4]): 9.4 upbm affinity estimate (log intensity, higher = more binding, comparable within an allelic series)
- binding signal (SIX6 [27]): 8.98 upbm affinity estimate (log intensity, higher = more binding, comparable within an allelic series)
- binding signal (SHOX [5]): 7.06 upbm affinity estimate (log intensity, higher = more binding, comparable within an allelic series)
- binding signal (HOXD13 [6]): 9.42 upbm affinity estimate (log intensity, higher = more binding, comparable within an allelic series)
- binding signal (SIX6 [28]): 8.9 upbm affinity estimate (log intensity, higher = more binding, comparable within an allelic series)
- binding signal (ALX3 [29]): 7.51 upbm affinity estimate (log intensity, higher = more binding, comparable within an allelic series)
- binding signal (SIX6 [30]): 8.77 upbm affinity estimate (log intensity, higher = more binding, comparable within an allelic series)
- binding signal (ALX3 [31]): 7.69 upbm affinity estimate (log intensity, higher = more binding, comparable within an allelic series)
- binding signal (SIX6 [32]): 8.86 upbm affinity estimate (log intensity, higher = more binding, comparable within an allelic series)
- binding signal (HOXD13 [7]): 9.42 upbm affinity estimate (log intensity, higher = more binding, comparable within an allelic series)
- binding signal (ALX3 [33]): 7.6 upbm affinity estimate (log intensity, higher = more binding, comparable within an allelic series)
- binding signal (HOXA7 [34]): 8.41 upbm affinity estimate (log intensity, higher = more binding, comparable within an allelic series)
- binding signal (ALX3 [35]): 7.61 upbm affinity estimate (log intensity, higher = more binding, comparable within an allelic series)

Sequence: GATTAATC
- binding signal (SHOX [1]): 10.2 upbm affinity estimate (log intensity, higher = more binding, comparable within an allelic series)
- binding signal (CRX [2]): 13.2 upbm affinity estimate (log intensity, higher = more binding, comparable within an allelic series)
- binding signal (CRX [3]): 13 upbm affinity estimate (log intensity, higher = more binding, comparable within an allelic series)
- binding signal (PITX2): 12.9 upbm affinity estimate (log intensity, higher = more binding, comparable within an allelic series)
- binding signal (CRX [8]): 12.9 upbm affinity estimate (log intensity, higher = more binding, comparable within an allelic series)

Sequence: AATTTCGA
- binding signal (SHOX [1]): 8.68 upbm affinity estimate (log intensity, higher = more binding, comparable within an allelic series)

Sequence: GCTCCGAC
- binding signal (SHOX [1]): 7.2 upbm affinity estimate (log intensity, higher = more binding, comparable within an allelic series)
- binding signal (VENTX [9]): 8.1 upbm affinity estimate (log intensity, higher = more binding, comparable within an allelic series)
- binding signal (VENTX [11]): 8.29 upbm affinity estimate (log intensity, higher = more binding, comparable within an allelic series)
- binding signal (VENTX [12]): 8.19 upbm affinity estimate (log intensity, higher = more binding, comparable within an allelic series)
- binding signal (HOXB6 [36]): 9.12 upbm affinity estimate (log intensity, higher = more binding, comparable within an allelic series)
- binding signal (SHOX [5]): 7.25 upbm affinity estimate (log intensity, higher = more binding, comparable within an allelic series)
- binding signal (HOXB6 [37]): 9.05 upbm affinity estimate (log intensity, higher = more binding, comparable within an allelic series)
